Data on 93 compounds can be found in PubChem BioAssay AID449762 (Southern Research Specialized Biocontainment Screening …, 2010).

The campaign covered roughly 330,000 compounds. About 1,900 (0.58%) were called active. About 4% were inconclusive and are not listed. The list is a sample of the results. Entries with a potency or affinity are not part of this list. A number with no mark means an inactive call. Rule as the data show it: inconclusive = inhibition above about 70% without an active follow-up result; inactive = below that.

This experiment is described as follows: M. tuberculosis growth inhibition, HTS (AID 449762).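 Also: bacterial growth assessed after seven days of incubation.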 Particulars: M. tuberculosis H37Rv growth inhibition, 7H9 media; at 25 µM; active compounds read high.
Regarding `Cc1cccc(C)c1NC(=S)N(Cc1ccccc1)Cc1cccnc1`, the inhibition – broadly, the change of the read-out against control, counted positive when it falls – is -3.48%.

For the compound `O=C(O)[C@@H]1[C@@H]2C[C@@H]2CN1c1ncccc1[N+](=O)[O-]`, the inhibition is -3.12%.

Regarding `CN1C(=O)N(C)c2ccc(Br)c3cccc1c23`, the inhibition was -5.58%.

Take `CN1C(=O)N(C)c2cccc3cccc1c23`: the inhibition is 7.44%.

As for `O=C(c1cc2c(=O)n3ccccc3nc2s1)N1CCN(c2cccc(Cl)c2)CC1`, the inhibition was 5.56%.

Turning to `CC(=O)c1nn(-c2ccccc2)cc1C(=O)c1ccc(C)cc1`, the inhibition was 2.07%.

Regarding `COc1ccc2oc(-c3ccc(C)c(NC(=O)CSc4ccc(Cl)cc4)c3)nc2c1`, the inhibition is -3.67%.

As for `Cc1ccc(/C=C2\SC(=S)N(CCC(=O)NNC(=O)c3ccc(O)cc3)C2=O)cc1`, the inhibition is 3.42%.

Take `Cc1cccc(C2=N/C(=C\c3cccnc3)C(=O)O2)c1`: the inhibition was -3.98%.

On to `Cc1ccccc1C1=N/C(=C/c2cccs2)C(=O)O1`, for which the inhibition is 61%.

As for `CCOC(=O)N=Nc1c(O)n(CC(=O)OC)c2ccccc12`, the inhibition is -0.16%.

As for `CCCSc1nc2c(cnn2-c2ccc(Cl)cc2)c(=O)[nH]1`, the inhibition was 6.95%.

In the case of `O=C(NNC(=O)c1cc(S(=O)(=O)N2CCOCC2)c(Cl)cc1Cl)c1ccccc1F`, the inhibition is 0.47%.

With `Cc1nn(Cc2ccccc2)c(C)c1C(=O)OCC(=O)Nc1cc(S(C)(=O)=O)ccc1Cl`, the inhibition is 6.17%.

Take `O=C(Nc1ccc(F)cc1)N1CCN(c2ccc3nnc(-c4ccc(F)cc4)n3n2)CC1`: the inhibition is -4.53%.

With `O=C(Nc1ccccc1Cl)N1CCN(c2ccc3nnc(-c4ccc(F)cc4)n3n2)CC1`, the inhibition is 22.4%.

In the case of `CC1=C(C(=O)NC(C)c2ccccc2)C2(CCC(C)CC2)OC1=O` (stereo not drawn), the inhibition was -6.81%.

Turning to `Cc1cc(/C=C(\C#N)C(=O)NCc2ccccc2)cc(C)c1O`, the inhibition is -9.9%.

For the compound `CCOc1cc(CNCc2ccc3c(c2)OCO3)ccc1OC`, the inhibition is -2.37%.

Turning to `COc1ccc(CCNC(=O)CSc2ncc(C(=O)Nc3ccccc3)c(=O)n2C)cc1`, the inhibition was -4.13%.

Turning to `Cc1cccc(NC(=S)N(CCCN2CCCC2)Cc2cccn2Cc2ccc(Cl)cc2)c1`, the inhibition was 42.3%.

In the case of `COc1cccc(NC(=S)N(CCCN2CCCC2)Cc2cccn2Cc2ccc(Cl)cc2)c1`, the inhibition is 6.09%.

On to `CN(C)N1C(=O)/C(=C/c2ccco2)SC1=Nc1ccccc1`, for which the inhibition is -2.31%.

For the compound `OC1(c2ccccc2)CCN(Cc2ccccc2)CC1`, the inhibition is -0.23%.

For the compound `ClC1(CNc2ccccc2)CCN(Cc2ccccc2)CC1`, the inhibition was -3.08%.

Regarding `CCOC(=O)N1CCC2(CC1)C(C#N)=C(N)OC1=C2C(=O)CC(C)C1` (stereo not drawn), the inhibition was -8.64%.

`COc1ccc(NC(=O)CSc2nc3ccccc3c(=O)[nH]2)cc1S(N)(=O)=O`: the inhibition is -3.14%.

Turning to `CC(=O)Nc1ccc(-c2csc(N/N=C\c3ccncc3)n2)cc1`, the inhibition was 6.44%.

For `C(=N\Nc1nc(-c2ccccc2)cs1)/c1cccs1`, the inhibition is 28.8%.

On to `CC(CNC(=O)CN1C(=O)NC2(CCCCC2)C1=O)c1ccccc1` (stereo not drawn), for which the inhibition was -3.97%.

For `COC(=O)c1nnn(CC(=O)NC(=O)Nc2ccccc2)c1C(=O)OC`, the inhibition was -6.63%.

Turning to `O=C1c2ccccc2C(=O)c2c1oc(C(F)(F)F)c2C(=O)c1ccccc1`, the inhibition is 9.23%.

Take `COc1ccc(C(=O)Nc2ccc3c(c2)C(=O)c2ccccc2C3=O)cc1OC`: the inhibition is 4.14%.

For the compound `CC(C)(C)c1ccc(C(=O)NCC(=O)OCC(=O)N2CCN(S(=O)(=O)c3ccc(Cl)cc3)CC2)cc1`, the inhibition is 8.58%.

As to `Cc1ccc(S(=O)(=O)NCc2ccc(C(=O)NCCCN3CCN(C)CC3)cc2)cc1`, the inhibition was -4.79%.

In the case of `CC(=O)Nc1ccc(S(=O)(=O)NCc2ccc(C(=O)NCCCN3CCC(C)CC3)cc2)cc1`, the inhibition is 2.04%.

For `N/C(=N\OC(=O)c1cnn(-c2ccccc2)c1C(F)(F)F)c1cc(C(F)(F)F)cc(C(F)(F)F)c1`, the inhibition is 9.61%.

For the compound `COc1cc(C2/C(=C(\O)c3ccc4c(c3)OCCO4)C(=O)C(=O)N2Cc2ccco2)ccc1O` (stereo not drawn), the inhibition was -4.18%.

As to `O=C(OCc1nc2ccccc2s1)c1ccco1`, the inhibition was 53.7%.

For the compound `CSCc1ccc(C(=O)OCc2nc3ccccc3s2)o1`, the inhibition was 65.8%.

Regarding `CC(=O)C1=C(O)C(=O)N(c2ccc(Br)cc2)C1c1cccc([N+](=O)[O-])c1` (stereo not drawn), the inhibition was -1.11%.

As to `O=C(CS(=O)CC(=O)Nc1cnc2ccccc2c1)Nc1ccc(Cl)cc1` (stereo not drawn), the inhibition was 47%.

For the compound `CCOc1ccc(NC(=S)NC23CC4CC(CC(C4)C2)C3)cc1`, the inhibition was -20.5%.

With `CSc1nsc(SC)c1C(=O)OCC(F)(F)F`, the inhibition is -1.41%.

Consider `CCN(CC)C(=O)CN1CCC(c2nc3cc(C)c(C)cc3[nH]2)CC1`, for which the inhibition was -1.85%.

On to `CCN1CCN(CC2COc3ccccc3O2)CC1` (stereo not drawn), for which the inhibition is -2.32%.

For the compound `CCC(C)N1C(=O)CCC1C(=O)NCCc1ccc(Cl)cc1` (stereo not drawn), the inhibition is 5.11%.

In the case of `CCCCOc1ccc(CC2CCC(=O)NC2=O)cc1` (stereo not drawn), the inhibition is 12.4%.

Turning to `CCOc1ccc(C(C)(C)C)cc1S(=O)(=O)n1nc(C)cc1C`, the inhibition is -3.62%.

`O=C(/C=C/c1ccccc1)Oc1ccc(C(=S)N2CCOCC2)cc1`: the inhibition is 13.4%.

Turning to `COc1cc(C(=S)N2CCOCC2)ccc1OC(=O)/C=C/c1ccco1`, the inhibition was 5.25%.

Turning to `CN(C)S(=O)(=O)c1ccc(Nc2ccc(-c3ccc4c(c3)OCCO4)nn2)cc1`, the inhibition is 2.53%.

For the compound `CN(C(=O)c1cccc(NC(=O)c2ccccc2)c1)C1CCCCC1`, the inhibition was -5.84%.

Turning to `CCOc1ccc(-c2nn3c(-c4ccc(F)cc4)nnc3s2)cc1`, the inhibition is 0.65%.

`COc1ccc(-c2nn3c(-c4ccccc4)nnc3s2)cc1`: the inhibition is 36.9%.

`COc1ccccc1OCC(=O)N/N=C1/C=C(C)CC1`: the inhibition is 8.93%.

As for `COc1ccc(CNC(=O)C2CCC(CNc3c(N4CCOCC4)c(=O)c3=O)CC2)cc1` (stereo not drawn), the inhibition was -8.95%.

Consider `COc1cc(NC(=O)c2ccc(CNc3c(N4CCOCC4)c(=O)c3=O)cc2)cc(OC)c1`, for which the inhibition was -10.6%.

As to `O=C(c1ccc(CNc2c(N3CCCC3)c(=O)c2=O)cc1)N1CCN(C2CCCCC2)CC1`, the inhibition was 38.8%.

On to `Cc1ccc(CNC(=O)c2ccc(CNc3c(N4CCCC4)c(=O)c3=O)cc2)cc1`, for which the inhibition was -5.18%.

Take `CC(C)C[C@H]1CNC(=O)C(=O)N1C[C@H](C)NC(=O)Cc1ccccc1`: the inhibition is -3.35%.

Consider `N#Cc1cccc(C(=O)N(CCc2ccccc2)Cc2cccs2)c1`, for which the inhibition is 2.88%.

Regarding `Cc1cc(NC(=O)CN(C)CC(=O)Nc2ccc(F)c(F)c2F)no1`, the inhibition was -14.5%.

Regarding `N#Cc1c(-c2ccc(Br)cc2)nc2n(c1=O)CCCS2`, the inhibition is -5.36%.

For `O=c1nc2n(c3ccc(Br)cc13)CCS2`, the inhibition is 14%.

`CC(C)n1nnnc1-c1ccc(Cl)cc1`: the inhibition is -5.7%.

Consider `N#Cc1ccc(C23OCCN2CCn2c3c3ccccc3[n+]2[O-])cc1` (stereo not drawn), for which the inhibition is 21.6%.

`Cc1ccc(C23OCCN2CCn2nc4ccccc4c23)cc1` (stereo not drawn): the inhibition was -9.54%.

Regarding `O=C(Nc1sc2c(c1C(=O)NC1CC1)CCCCCC2)c1ccco1`, the inhibition was -5.06%.

Consider `c1cncc(C2CC(c3cccs3)n3ncnc3N2)c1` (stereo not drawn), for which the inhibition was -8.25%.

`Cc1ccc2nc(/C(C#N)=C/c3ccccc3C(=O)O)[nH]c2c1`: the inhibition was -0.89%.

Regarding `Cc1ccc2nc(/C(C#N)=C/c3ccc(O)c(O)c3)[nH]c2c1`, the inhibition was 0.8%.

Take `CCc1ccccc1NC(=O)CNC(=O)c1n[nH]c(=O)c2ccccc12`: the inhibition was -6.75%.

As to `C=C[C@@H]1c2cc(C)ccc2N(S(=O)(=O)c2ccc(C)cc2)[C@H](c2ccccc2)C1(C#N)C#N`, the inhibition is -12.5%.

`COc1cc(C)ccc1OCCOc1c(C)cccc1Cl`: the inhibition was 62.7%.

Turning to `COc1cc(C)ccc1OCCOc1c(Cl)cc(Cl)cc1Cl`, the inhibition was -4.9%.

With `CC(C)Oc1ccc(C(=O)NC(Cc2c[nH]c3ccccc23)C(=O)NN)cc1` (stereo not drawn), the inhibition is 3.03%.

Take `CC(C)NC(=O)c1cnc(N2CCN(c3ccccn3)CC2)c2ccccc12`: the inhibition is -4.73%.

`Cc1cc(Br)ccc1NC(=O)CN1CCN(c2ccccn2)CC1`: the inhibition is -1.24%.

As to `COc1ccc(Br)cc1C(=O)Nc1ccc(Cc2ccncc2)cc1`, the inhibition was -1.26%.

On to `COc1ccccc1C(=O)Nc1ccc(Cc2ccncc2)cc1`, for which the inhibition is -0.58%.

`O=C(NCCc1ccc(Cl)cc1)C1CCCN(c2ncnc3c2nc2n3CCCCC2)C1` (stereo not drawn): the inhibition was 29.1%.

Take `NC(=O)C1CCN(C(=O)c2ccc(-c3ccccc3Cl)o2)CC1`: the inhibition was -1.57%.

With `CC1CCCN(C(=O)c2ccc(-c3ccccc3Cl)o2)C1` (stereo not drawn), the inhibition is 27.8%.

As to `COCc1cc(C)nc(SCC[N+](C)(C)CC(=O)Nc2cccc(C)c2)c1C#N`, the inhibition was 10.4%.

In the case of `CNc1nc2c(-c3ccc(Cl)cc3)nnn2c2ccccc12`, the inhibition is 8.01%.

Regarding `NNc1nc2c(-c3ccc(Cl)cc3)nnn2c2ccccc12`, the inhibition was -3.53%.

For the compound `CCC(C)CCN1C(Nc2ccccc2)=NC[C@@H]1CC(C)C` (stereo partly drawn), the inhibition is -0.75%.

In the case of `CN1C(C(=O)N2CCC3(CC2)OCCO3)=CC(c2ccc(F)cc2)=NS1(=O)=O`, the inhibition was 1.76%.

With `Cc1nonc1OCCNCCNc1ccccc1[N+](=O)[O-]`, the inhibition was 5.53%.

As for `Cc1nonc1OCCNc1ccc([N+](=O)[O-])c2cccnc12`, the inhibition is 2.82%.

Regarding `C#CCOCCOCCOCCNc1nc(N2CCN(C(=O)[C@H](CCC(=O)O)n3cc(C(N)Cc4ccc(O)cc4)nn3)CC2)nc(N2CCN(C(=O)[C@H](Cc3cc4ccccc4[nH]3)n3cc(C(N)CC(C)C)nn3)CC2)n1` (stereo partly drawn), the inhibition was -1.44%.

Consider `C#CCOCCOCCOCCNc1nc(N2CCN(C(=O)C(CCC(=O)O)n3cc(C(N)CC(C)C)nn3)CC2)nc(N2CCN(C(=O)C(Cc3cc4ccccc4[nH]3)n3cc(C(N)Cc4ccc(O)cc4)nn3)CC2)n1` (stereo not drawn), for which the inhibition is 2.57%.
